Data taken from PubChem BioAssay.
Calls of active or inactive are those of the source.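 How the source made its calls, unless noted: active means inhibition at or above 50% at 10 µM; inactive means inhibition below 50%.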

Key:
[1] = inhibitors of TNFa-induced NFkB p65 translocation, primary screen, imaging, HUVEC, MLSMR starter and 10KST1 sets (AID 438;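 active means inhibition above 20% together with a positive visual image hit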;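 further: compound added about 3h40 before a 20 min TNFalpha stimulation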;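 on inhibition: signal is the nuclear over cytoplasmic p65 intensity ratio per well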); conditions: HUVEC TNFa-induced p65 nuclear translocation; cell count: measured here: nuclei count (cytotoxicity indicator), at 2.08 µM; inhibition: at 2 µM, stronger effect = higher value, 0% TNFa-plus-vehicle, 100% no-TNFa wells
[2] = reduction of polyQ htt aggregates in cells – imaging, exon1htt(103Q)mCFP cells, high-content imaging, primary screen (AID 483;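 active means visual image review flags a hit and inhibition of aggregation exceeds 20%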;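 further: compound exposure lasted 3 days before fixation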;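 on nuclei count: percent of the per-plate median nuclei count of sample wells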); conditions: exon1htt(103Q)mCFP cell line, aggregate imaging, at 2 µM; inhibition of aggregation: stronger effect = higher value; nuclei count: measured here: cell count, toxicity
[3] = endothelial E-selectin expression blockers – imaging, HUVEC, immunofluorescence, MLSMR starter and 10KST1 sets, primary screen (AID 487;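 active means visually confirmed hit in the image check and inhibition above 20%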;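 on inhibition: signal is fraction of cell area covered by stained E-selectin grains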;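 on nuclei count: 100% = median nuclei count of all wells on the same plate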); conditions: HUVEC TNFalpha-induced E-selectin immunofluorescence imaging, at 2 µM; inhibition: stronger effect = higher value; nuclei count: measured here: cell number, toxicity
[4] = molecular target: Voltage-gated potassium channel subunit beta-2 (Rattus norvegicus) (UniProt P62483); assay: inhibitors of rat Kvbeta2 reductase activity – biochemical, NADPH fluorescence, primary screen (AID 622;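 active means fluorescence slope higher than the sample average by over 3 SD, cut at about -0.22 in these data, passing the limit was not always enough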;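 further: slope of raw intensity against log time taken from 70 to 1610 s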); conditions: recombinant KvBeta, 4-cyanobenzaldehyde reduction, at 10 µM, stronger effect = higher value
[5] = molecular target: Voltage-gated potassium channel subunit beta-2 (Rattus norvegicus) (UniProt P62483); assay: enhancers of rat Kvbeta2 NADPH turnover – biochemical, NADPH fluorescence, primary screen (AID 623;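 active means NADPH fluorescence slope more negative than the mean of all samples by about 3 SD, 99.7% confidence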;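 further: fluorescence intensity change per second fitted from 20 to 320 s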); conditions: Recombinant KvBeta, NADPH fluorescence decrease slope, 10 min; at 10 µM; stronger effect = lower value
[6] = molecular target: Alpha-2C adrenergic receptor (Homo sapiens) (UniProt P18825); assay: compounds altering alpha2C-coupled GIRK flux – cell-based, HEK293 alpha2C/GIRK1/2, thallium flux, primary screen (AID 624;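 active means fluorescence slope after compound addition differing from the mean of all screened samples at 99.7% confidence, in either direction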;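 further: slope of fluorescence ratio to pre-addition baseline per second over 15 to 24 s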); conditions: thallium flux BTC fluorescence, at 10 µM, actives lie on both sides
[7] = blockers of RIG-like receptor reporter activation – cell-based, Sendai virus stimulus, luciferase, 10K MLSCN set, TLR/RLR signaling modifier project, primary screen (AID 602276); conditions: HEK293 RL24 IRF3 luciferase reporter, at 10 µM, stronger effect = higher value;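 further: firefly luciferase from ISG56 promoter only with Renilla not read in this screen; 0% = Sendai virus plus DMSO and 100% = medium plus DMSO without virus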
[8] = TLR3 IRF3 reporter activation blockers – cell-based, poly I:C stimulus, luciferase, 10K MLSCN set, primary screen (AID 602277;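 active means inhibition of the reporter signal at or above 50%; inactive means inhibition below 50%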); conditions: HEK293-TLR3 RL24 IRF3 luciferase reporter, at 10 µM, stronger effect = higher value

Alpha-2C adrenergic receptor (Homo sapiens), sequence (P18825 whole entry, looked up): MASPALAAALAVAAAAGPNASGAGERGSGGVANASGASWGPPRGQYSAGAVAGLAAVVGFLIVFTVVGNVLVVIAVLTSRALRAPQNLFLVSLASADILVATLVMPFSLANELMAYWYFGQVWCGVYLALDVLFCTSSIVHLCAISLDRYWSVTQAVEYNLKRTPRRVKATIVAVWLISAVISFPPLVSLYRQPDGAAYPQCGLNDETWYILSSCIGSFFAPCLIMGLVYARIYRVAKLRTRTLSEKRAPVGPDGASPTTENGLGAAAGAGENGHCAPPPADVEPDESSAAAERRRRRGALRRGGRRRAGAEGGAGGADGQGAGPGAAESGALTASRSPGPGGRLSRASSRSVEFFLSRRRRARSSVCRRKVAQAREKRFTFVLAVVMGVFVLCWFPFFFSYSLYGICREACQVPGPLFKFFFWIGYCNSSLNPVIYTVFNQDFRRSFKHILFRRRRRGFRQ
Voltage-gated potassium channel subunit beta-2 (Rattus norvegicus), sequence (P62483 whole entry, looked up): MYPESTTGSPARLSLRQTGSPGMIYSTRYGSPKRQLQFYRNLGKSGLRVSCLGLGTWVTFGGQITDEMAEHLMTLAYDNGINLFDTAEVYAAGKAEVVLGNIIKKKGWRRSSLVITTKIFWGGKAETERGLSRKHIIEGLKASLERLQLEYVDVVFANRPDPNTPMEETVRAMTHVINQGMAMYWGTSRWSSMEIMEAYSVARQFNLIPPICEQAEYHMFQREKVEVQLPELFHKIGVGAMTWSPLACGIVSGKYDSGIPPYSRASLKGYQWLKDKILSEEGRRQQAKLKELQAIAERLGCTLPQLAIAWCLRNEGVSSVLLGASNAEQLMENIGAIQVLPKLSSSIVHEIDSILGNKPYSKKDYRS

SMILES | cell count [1] | inhibition [1] | inhibition of aggregation [2] | nuclei count [2] | inhibition [3] | nuclei count [3] | fluorescence slope [4] | NADPH fluorescence slope [5] | slope [6] | inhibition [7] | inhibition [8]
COc1ccc(N(CC(=O)N2CCCCC2)S(=O)(=O)c2ccccc2)c(OC)c1 | 622 | -7.8% (inactive) | -4.8% (inactive) | 104% | -218% (inactive) | 132% | -0.278 (inactive) | -7.4e-06 (inactive) | 0.00613 (inactive) | 12% (inactive) | 26.9% (inactive)
COc1ccc(CNS(=O)(=O)c2ccc3oc(C(=O)O)c(C)c3c2)cc1 | 624 | -4.4% (inactive) | -6% (inactive) | 75.2% | -31.4% (inactive) | 114% | -0.466 (inactive) | 8.2e-05 (inactive) | 0.00607 (inactive) | 15.6% (inactive) | 20.3% (inactive)
CC(=O)N1CCN(S(=O)(=O)c2ccc(S(=O)(=O)NCC(C)C)cc2)CC1 | 641 | 1.6% (inactive) | 5.2% (inactive) | 102% | -10.2% (inactive) | 110% | -0.399 (inactive) | -3.9e-05 (inactive) | 0.00517 (inactive) | 14.8% (inactive) | 12.6% (inactive)
O=C(CSCc1cccc(F)c1)N1CCN(c2ccccc2)CC1 | 545 | -14.3% (inactive) | 33.7% (inactive) | 68.7% | -66.2% (inactive) | 123% | -0.398 (inactive) | -5.3e-05 (inactive) | 0.00288 (inactive) | -32.3% (inactive) | -145% (inactive)
NC(=O)CSc1nnc(-c2cnccn2)n1-c1ccccc1 | 625 | 3.8% (inactive) | -10.7% (inactive) | 102% | 19% (inactive) | 94.9% | -0.501 (inactive) | -4.9e-05 (inactive) | 0.0054 (inactive) | 20.2% (inactive) | 20.8% (inactive)
CCN(CC)C(=O)COc1ccc2oc(C)c(C(=O)OC(C)C)c2c1 | 455 | 12.5% (inactive) | -21.2% (inactive) | 108% | -25.5% (inactive) | 126% | -0.42 (inactive) | 3.2e-05 (inactive) | 0.00275 (inactive) | 2.59% (inactive) | 17.4% (inactive)
Clc1ccccc1OCCCCn1ccnc1 | 425 | -0.2% (inactive) | -10.9% (inactive) | 97.3% | 14.5% (inactive) | 106% | -0.464 (inactive) | -5.3e-05 (inactive) | 0.0106 (active) | -3.32% (inactive) | 5.03% (inactive)
CCOC(=O)C1CCN(C(=O)CN(Cc2ccccc2)S(C)(=O)=O)CC1 | 370 | 2.3% (inactive) | -32.7% (inactive) | 102% | -78.2% (inactive) | 115% | -0.422 (inactive) | -5.7e-05 (inactive) | 0.00496 (inactive) | 10% (inactive) | 7.77% (inactive)
COc1ccc(-c2nnc(SCC(=O)Nc3cc(C)on3)n2C)cc1OC | 364 | 2.6% (inactive) | -9.8% (inactive) | 87.3% | -12.1% (inactive) | 108% | -0.473 (inactive) | -1.3e-05 (inactive) | 0.00613 (inactive) | -4.06% (inactive) | 25% (inactive)
CC(C)COC(=O)C(C#N)c1nc2ccccc2nc1N1CCN(Cc2ccccc2)CC1 (centres undefined) | 296 | 4.2% (inactive) | 3.4% (inactive) | 91.2% | 17.8% (inactive) | 87% | -0.425 (inactive) | 8.1e-06 (inactive) | 0.00589 (inactive) | 14.6% (inactive) | 7.75% (inactive)
CCOC(=O)Cn1c(N2CCOCC2)nc2c1c(=O)[nH]c(=O)n2C | 673 | -8.7% (inactive) | -18.2% (inactive) | 118% | -0.1% (inactive) | 107% | -0.415 (inactive) | -6.2e-05 (inactive) | 0.00268 (inactive) | 9.13% (inactive) | 21.5% (inactive)
CCc1nccn1S(=O)(=O)c1ccc(C)c(C)c1 | 603 | -11.5% (inactive) | 7% (inactive) | 94% | -33% (inactive) | 117% | -0.618 (inactive) | -5.2e-05 (inactive) | 0.00545 (inactive) | 7.1% (inactive) | 12.9% (inactive)
O=C(OCN1C(=O)c2ccccc2C1=O)c1ccc2c(=O)n3c(nc2c1)CCC3 | 380 | -26.1% (inactive) | 29.8% (inactive) | 79.3% | 74.4% (inactive) | 96.4% | -0.581 (inactive) | -6.9e-05 (inactive) | 0.00527 (inactive) | 5.92% (inactive) | 16.5% (inactive)
COC(=O)C1=CN(C(C)C)C=C(C(=O)OC)C1c1cc2c(cc1Br)OCO2 | 386 | 8.1% (inactive) | 10.8% (inactive) | 104% | -70.4% (inactive) | 78.3% | -0.365 (inactive) | 2e-05 (inactive) | 0.00637 (inactive) | 5.71% (inactive) | 11% (inactive)
